± gives the standard deviation.
system: MILI (PIWIL2) piRISC loaded with L1MC piRNA (26 nt); test: pre-steady-state target cleavage rate (min^-1); guide: L1MC piRNA 5'p-UAACUAAAUACUAUGCAAGCUGUAGG; MIWI and MILI are mouse PIWI proteins and EfPiwi is from a freshwater sponge; tags in brackets are library labels; higher = faster piRNA-guided slicing of the target; details: auxiliary factor: 500 nM mouse GTSF1
Procedure, shortened: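 In Cleave-'n-Seq, a transcribed, DNA-blocked target RNA library (0.1 nM) was combined with 1 nM active affinity-purified piRISC bearing one synthetic guide, with or without 500 nM GTSF1 partner protein. Reactions ran in HEPES–potassium acetate buffer at 33 °C for 0–8 or 0–960 min. Uncleaved targets were sequenced and normalised to depth and to weakly complementary targets, three trials were pooled, and k3 was capped at 0.0001 min^-1. The pre-steady-state cleavage rate was obtained by fitting a burst-and-steady-state model.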

Row | Sequence | pre-steady-state target cleavage rate
1 | UCCUGGUACAGCUUGCAUAGUACUUAGUUA | 0.187 ± 0.029
2 | UCCUGCUACUGCUUGGAUAGUAUUUAGUUA | 0.221 ± 0.016
3 | UCCUGGAUGUGCUGCAUAGUAUUUAGUUA | 0.0672 ± 0.009
4 | UCCUGGAUGUGACUUGCAUAGUAUUUAGUUA | 0.114 ± 0.019
5 | UCCUGGUAGUGCUUGCAUAGUAUUUAGUAA | 0.191 ± 0.032
6 | UCCUGGAACUGCUUGCAUAGUAUUUAGUAA | 0.171 ± 0.015
7 | UCCUCCUACACCAUGCAUAGUAUUUAGUUA | 0.243 ± 0.019
8 | UCCUGGAUGUGCUUGCAUAGUAUUUAAGUUA | 0.158 ± 0.018
9 | UCCUGGUACAGCAUUGCAUAGUAUUUAGUUA | 0.257 ± 0.039
10 | UCCUGGAUGUCGUUUGCAUAGUAUUUAGUUA | 0.13 ± 0.013
11 | UCCUGGUACAGCUUGCAAGUAUUUAGUUA | 0.113 ± 0.014
12 | UCCUGGAUCAGCUAGCAUAGUAUUUAGUAA | 0.219 ± 0.012
13 | UCCUGGAUCAGCUUGCAUGGUAUUUAGUUA | 0.285 ± 0.025
14 | UCCUGGAACAGCUUGUAUAGUAUUUAGUUA | 0.323 ± 0.017
15 | UCCUCCUACAGCUAGCUUAGUAUUUAGUUA | 0.206 ± 0.017
16 | UCCUGGUAGAGCUUGCUUAGUAUUUAGUUA | 0.226 ± 0.012
17 | UCCUGCUACAGCUAGGAUAGUAUUUAGUUA | 0.259 ± 0.015
18 | UCCUGGAUGUGCUUGCAUAGUCUUUAGUUA | 0.0458 ± 0.011
19 | UCCUCCUUGUGCUUGCAUAGUAUUUAGUUA | 0.157 ± 0.012
20 | UCCUGGAACAGCUGUGCAUAGUAUUUAGUUA | 0.206 ± 0.015
21 | UCCUGGUUCAGCUUGCAUAGUUUUUAGUUA | 0.0483 ± 0.013
22 | UCCUGGUACUGGUUGCAUAGUAUUUAGUUA | 0.162 ± 0.042
23 | UCCUGGAUCAGCUUGCUUAGUAUUAAGUUA | 0.129 ± 0.016
24 | UCCUCCUACAGCUUGCAUAGAUUUUAGUUA | 0.0522 ± 0.012
